Assay results taken from PubChem BioAssay (EPA / NIEHS).
Results filed as inconclusive are left out. The source made the active and inactive calls. Rule for the calls, unless noted: active = hit-call score of the fitted dose curve at least 0.9, where 1 is the maximum; inconclusive = response in the unintended direction; inactive = score below 0.9.

Columns and labels:
[1] = ATG_TCF_b_cat_CIS: Attagene CIS-FACTORIAL HepG2 Assay for human T-Cell-Factor with beta-catenin (TCF/b-cat) (AID 2282965; active = hit-call score of the fitted dose curve at least 0.9, where 1 is the maximum; inactive = score below 0.9); conditions: HepG2 TCF/beta-catenin cis-reporter transcription, actives raise or lower the signal
How it was run: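 Cells of the HepG2 line carry transiently transfected reporter units whose promoters respond to endogenous factors. Twenty-four hours post-dosing, reporter mRNA induction is measured by fluorescent RT-PCR and capillary electrophoresis, with DMSO as baseline.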

[2] = ATG_TAL_CIS: Attagene CIS-FACTORIAL HepG2 Assay for human TAL Basal Promoter (AID 2282966; active = hit-call score of the fitted dose curve at least 0.9, where 1 is the maximum; inactive = score below 0.9;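 note: background control endpoint measuring basal TAL promoter reporter mRNA not a specific factor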); conditions: HepG2 Attagene cis-factorial TAL promoter reporter; actives raise or lower the signal
How it was run: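 HepG2, transient MRTU transfection, 24 h compound exposure; RNA → oligo(dT) RT → PCR → 6-FAM primer extension → HpaI digest → CE fluorescence. Bidirectional curve fit vs DMSO. Background-control readout.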

[3] = ATG_TGFb_CIS: Attagene CIS-FACTORIAL HepG2 Assay for human Transforming Growth Factor (TGF) (AID 2282967; active = hit-call score of the fitted dose curve at least 0.9, where 1 is the maximum; inactive = score below 0.9); conditions: HepG2 Attagene CIS TGFb reporter, mRNA transcription; actives raise or lower the signal
How it was run: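 Multiplexed cis-reporter HepG2 system, 24 h treatment; mRNA induction read by fluorescence after RT-PCR and CE; DMSO negative control, bidirectional curve fitting.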

[4] = biological target: Estrogen receptor (Homo sapiens) (UniProt P03372); assay: ATG_ERa_TRANS: Attagene TRANS-FACTORIAL HepG2 Assay for human Estrogen Receptor alpha (ERa) (AID 2282970); conditions: HepG2 Attagene TRANS ERa GAL4 reporter, mRNA
How it was run: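 Reporter mRNA induction after 24 hours, detected by fluorescent RT-PCR and capillary electrophoresis, gives the read-out. Cells are HepG2 transiently transfected with GAL4-UAS reporter transcription units responding to chimeric NR-Gal4. Activity is taken as gain of signal over DMSO baseline.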

[5] = biological target: X-box-binding protein 1 (Homo sapiens) (UniProt P17861); assay: ATG_Xbp1_CIS: Attagene CIS-FACTORIAL HepG2 Assay for human X-box Binding Protein 1 (XBP1) (AID 2282972; active = hit-call score of the fitted dose curve at least 0.9, where 1 is the maximum; inactive = score below 0.9); conditions: HepG2 XBP1 cis-element reporter, Attagene multiplex; actives raise or lower the signal
How it was run: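 Human hepatoma HepG2, cis-element reporter system, 24 h treatment; mRNA quantified by RT-PCR/CE fluorescence; fit relative to DMSO.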

[6] = ATG_GAL4_TRANS: Attagene TRANS-FACTORIAL HepG2 Assay for GAL4 (Internal Marker) (AID 2282976); conditions: HepG2 Attagene TRANS GAL4 internal marker reporter
How it was run: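 RT-PCR/capillary electrophoresis readout of reporter mRNA. HepG2, transient MRTU transfection (GAL4-UAS reporters), 24 h compound exposure. Background-control endpoint, positive direction vs DMSO baseline.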

[7] = biological target: Glucocorticoid receptor (Homo sapiens) (UniProt P04150); assay: ATG_GR_TRANS: Attagene TRANS-FACTORIAL HepG2 Assay for human Glucocorticoid Receptor (GR) (AID 2282978); conditions: HepG2 Attagene TRANS GR reporter, mRNA transcription;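 note: activators score as hits since higher reporter transcript over DMSO is fitted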
How it was run: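 Multiplexed TRANS reporter system, HepG2; 24 h exposure; RNA → oligo(dT) RT → reporter-specific PCR → 6-FAM primer extension → HpaI cut → CE fluorescence. Gain-of-signal vs DMSO.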

[8] = biological target: Bile acid receptor (Homo sapiens) (UniProt Q96RI1); assay: ATG_FXR_TRANS: Attagene TRANS-FACTORIAL HepG2 Assay for Farnesoid X Receptor (FXR) (AID 2282979); conditions: HepG2 Attagene TRANS FXR-GAL4 reporter transcription;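 note: hits raise reporter mRNA above DMSO so AC50 marks FXR activation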
How it was run: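 Read-out: fluorescent reporter transcripts quantified by capillary electrophoresis after RT-PCR of total RNA. Source cells were HepG2 transiently carrying chimeric NR-GAL4 plus GAL4-UAS reporter units, dosed 24 h. Activity fitted upward relative to DMSO baseline.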

[9] = biological target: Oxysterols receptor LXR-alpha (Homo sapiens) (UniProt Q13133); assay: ATG_LXRa_TRANS: Attagene TRANS-FACTORIAL HepG2 Assay for human Liver X Receptor alpha (LXRa) (AID 2282980); conditions: HepG2 Attagene TRANS reporter, LXRa transactivation
How it was run: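 Read-out: reporter transcript levels by RT-PCR plus capillary electrophoresis, fluorescence intensity. Transiently transfected HepG2, exogenous NR-GAL4 chimera, GAL4-UAS reporters; 24 h compound exposure. Activity = increase over DMSO negative control.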

[10] = biological target: Oxysterols receptor LXR-beta (Homo sapiens) (UniProt P55055); assay: ATG_LXRb_TRANS: Attagene TRANS-FACTORIAL HepG2 Assay for human Liver X Receptor beta (LXRb) (AID 2282981); conditions: HepG2 Attagene TRANS GAL4-LXRb reporter, mRNA
How it was run: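 Readout: fluorescent reporter mRNA fragments resolved by capillary electrophoresis after RT-PCR. System: transiently transfected human HepG2, exogenous LXRb-Gal4 chimera driving GAL4-UAS reporter, 24 h dosing. Activity fitted upward against DMSO baseline.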

[11] = biological target: Hepatocyte nuclear factor 4-alpha (Homo sapiens) (UniProt P41235); assay: ATG_HNF4a_TRANS: Attagene TRANS-FACTORIAL HepG2 Assay for human Hepatocyte Nuclear Factor 4 alpha (HNF4a) (AID 2282982); conditions: HepG2 HNF4a transactivation reporter, mRNA readout
How it was run: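 Transient MRTU transfection of HepG2, 24 h dosing. Readout: reporter mRNA via RT-PCR + capillary electrophoresis, fluorescence; activity fit upward relative to DMSO control.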

[12] = ATG_M_06_TRANS: Attagene TRANS-FACTORIAL HepG2 Assay for M06 Transcription Factor (Internal Marker) (AID 2282983); conditions: HepG2 Attagene TRANS M06 internal marker reporter
How it was run: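 Read-out: fluorescent reporter cDNA fragments resolved by capillary electrophoresis after RT-PCR and HpaI cut. Source cells were HepG2 carrying transfected multi-reporter GAL4 constructs, dosed 24 h. Increase over DMSO control analysed.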

[13] = ATG_M_32_TRANS: Attagene TRANS-FACTORIAL HepG2 Assay for M32 Transcription Factor (Internal Marker) (AID 2282984); conditions: HepG2 Attagene TRANS M32 internal marker reporter;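 note: transcript level of a background control reporter unit measured by RT-PCR and capillary electrophoresis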
How it was run: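 Read-out: fluorescent reporter cDNA fragments resolved by capillary electrophoresis after RT-PCR of total RNA. Transfected HepG2 cells were exposed to chemical for 24 h. Activity scored in the positive direction relative to DMSO.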

[14] = biological target: Nuclear receptor subfamily 4 group A member 2 (Homo sapiens) (UniProt P43354); assay: ATG_NURR1_TRANS: Attagene TRANS-FACTORIAL HepG2 Assay for human Nuclear Receptor Related Protein 1 (NURR1) (AID 2282985); conditions: HepG2 Attagene TRANS reporter, mRNA readout
How it was run: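 Read-out: reporter mRNA induction by RT-PCR plus capillary electrophoresis with fluorescence detection, after 24 h dosing of transfected HepG2 cells. Exogenous NR-Gal4 chimera activity drives GAL4-UAS reporter; activity fitted upward versus DMSO.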

[15] = biological target: Transcriptional activator Myb (Homo sapiens) (UniProt P10242); assay: ATG_Myb_CIS: Attagene CIS-FACTORIAL HepG2 Assay for human Myeloblastosis (Myb) Proto-Oncogene Transcription Factor (AID 2282986; active = hit-call score of the fitted dose curve at least 0.9, where 1 is the maximum; inactive = score below 0.9); conditions: HepG2 Attagene CIS-FACTORIAL Myb reporter transcription; actives raise or lower the signal
How it was run: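 Endogenous transcription factor activity at a Myb-responsive cis element is reported in human liver HepG2 cells after 24 h chemical treatment. Reporter mRNA is detected by RT-PCR and capillary electrophoresis fluorescence, with DMSO as baseline.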

[16] = biological target: Steroid hormone receptor ERR1 (Homo sapiens) (UniProt P11474); assay: ATG_ERRa_TRANS: Attagene TRANS-FACTORIAL HepG2 Assay for human Estrogen-Related Receptor alpha (ERRa) (AID 2282971); conditions: HepG2 Attagene TRANS reporter, ERRa transactivation
How it was run: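 Transfected HepG2, 24 h dosing, ERRa-Gal4 chimera driving GAL4-UAS reporter. Readout: reporter mRNA via RT-PCR plus capillary electrophoresis (fluorescence). Positive direction vs DMSO control.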

[17] = biological target: Estrogen-related receptor gamma (Homo sapiens) (UniProt P62508); assay: ATG_ERRg_TRANS: Attagene TRANS-FACTORIAL HepG2 Assay for human Estrogen-Related Receptor gamma (ERRg) (AID 2282977); conditions: HepG2 Attagene TRANS reporter, ERRg transactivation;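 note: hits increase reporter signal over DMSO so potencies reflect activators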
How it was run: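 Readout: fluorescent reporter-mRNA fragments resolved by capillary electrophoresis after RT-PCR and HpaI cut. Cells: transiently transfected HepG2 carrying GAL4-UAS reporters driven by exogenous NR-Gal4 chimeras, dosed 24 h. Activity fitted upward relative to DMSO baseline.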

[18] = ATG_VDRE_CIS: Attagene CIS-FACTORIAL HepG2 Assay for human Vitamin D Receptor Element (VDRE) (AID 2282968; active = hit-call score of the fitted dose curve at least 0.9, where 1 is the maximum; inactive = score below 0.9); conditions: HepG2 VDRE cis-reporter transcription, actives raise or lower the signal
How it was run: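 Transient MRTU transfection of HepG2, 24 h compound exposure. Readout: reporter transcripts via RT-PCR and capillary electrophoresis, fluorescence. Bidirectional fit vs DMSO.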

[19] = biological target: Nuclear receptor subfamily 1 group I member 3 (Homo sapiens) (UniProt Q14994); assay: ATG_CAR_TRANS: Attagene TRANS-FACTORIAL HepG2 Assay for human Constitutive Androstane Receptor (CAR) (AID 2282969); conditions: HepG2 Attagene TRANS-FACTORIAL CAR reporter;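 note: activators raise reporter mRNA above DMSO so AC50 marks induction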
How it was run: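 Transiently transfected HepG2, multiplex TRANS reporters (CAR-Gal4 chimera driving GAL4-UAS reporter). 24 h dosing. Readout: reporter transcript by RT-PCR + capillary electrophoresis, fluorescence intensity; positive direction vs DMSO.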

[20] = ATG_M_19_TRANS: Attagene TRANS-FACTORIAL HepG2 Assay for M19 Transcription Factor (Internal Marker) (AID 2282974); conditions: HepG2 Attagene TRANS-FACTORIAL M19 internal marker reporter
How it was run: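 After transfection of HepG2 with GAL4-UAS-driven reporter constructs, cells are dosed for 24 h. Total RNA is reverse-transcribed, reporter sequences PCR-amplified and labelled, then HpaI-digested and sized by capillary electrophoresis.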

Measured: AC50

Sequence of Nuclear receptor subfamily 4 group A member 2 (Homo sapiens) (P43354 whole entry, looked up, the tested form may be a part): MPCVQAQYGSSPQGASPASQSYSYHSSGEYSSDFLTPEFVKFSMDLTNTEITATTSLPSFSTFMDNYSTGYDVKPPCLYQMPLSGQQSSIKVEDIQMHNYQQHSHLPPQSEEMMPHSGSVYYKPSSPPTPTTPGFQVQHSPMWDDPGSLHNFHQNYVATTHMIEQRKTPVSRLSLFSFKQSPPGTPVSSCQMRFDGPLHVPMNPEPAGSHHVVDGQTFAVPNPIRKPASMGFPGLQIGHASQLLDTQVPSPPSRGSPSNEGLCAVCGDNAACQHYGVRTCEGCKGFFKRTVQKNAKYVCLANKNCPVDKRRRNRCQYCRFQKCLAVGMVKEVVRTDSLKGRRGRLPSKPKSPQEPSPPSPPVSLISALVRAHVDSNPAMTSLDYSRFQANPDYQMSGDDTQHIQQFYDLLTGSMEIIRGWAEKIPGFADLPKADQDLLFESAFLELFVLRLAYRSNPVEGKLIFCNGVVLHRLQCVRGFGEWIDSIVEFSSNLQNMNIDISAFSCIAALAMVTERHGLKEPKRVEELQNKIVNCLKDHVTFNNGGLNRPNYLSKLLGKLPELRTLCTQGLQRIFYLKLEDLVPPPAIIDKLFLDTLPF
Sequence of Estrogen receptor (Homo sapiens) (P03372 whole entry, looked up, the tested form may be a part): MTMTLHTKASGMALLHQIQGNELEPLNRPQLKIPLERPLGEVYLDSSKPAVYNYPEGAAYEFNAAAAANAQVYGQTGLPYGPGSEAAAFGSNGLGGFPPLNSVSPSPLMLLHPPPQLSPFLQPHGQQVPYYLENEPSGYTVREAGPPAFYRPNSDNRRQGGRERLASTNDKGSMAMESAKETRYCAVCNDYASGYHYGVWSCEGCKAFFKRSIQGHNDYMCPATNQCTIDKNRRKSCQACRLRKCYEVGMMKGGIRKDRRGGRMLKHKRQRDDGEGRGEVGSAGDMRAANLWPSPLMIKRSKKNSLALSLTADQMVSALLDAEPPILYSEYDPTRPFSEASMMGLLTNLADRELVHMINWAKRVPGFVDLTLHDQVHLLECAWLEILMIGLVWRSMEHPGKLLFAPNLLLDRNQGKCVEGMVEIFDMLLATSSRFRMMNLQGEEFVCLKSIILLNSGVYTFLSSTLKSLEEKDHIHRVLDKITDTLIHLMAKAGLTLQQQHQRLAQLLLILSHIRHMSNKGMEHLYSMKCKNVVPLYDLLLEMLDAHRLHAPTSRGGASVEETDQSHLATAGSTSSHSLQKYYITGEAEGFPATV
Sequence of Estrogen-related receptor gamma (Homo sapiens) (P62508 whole entry, looked up, the tested form may be a part): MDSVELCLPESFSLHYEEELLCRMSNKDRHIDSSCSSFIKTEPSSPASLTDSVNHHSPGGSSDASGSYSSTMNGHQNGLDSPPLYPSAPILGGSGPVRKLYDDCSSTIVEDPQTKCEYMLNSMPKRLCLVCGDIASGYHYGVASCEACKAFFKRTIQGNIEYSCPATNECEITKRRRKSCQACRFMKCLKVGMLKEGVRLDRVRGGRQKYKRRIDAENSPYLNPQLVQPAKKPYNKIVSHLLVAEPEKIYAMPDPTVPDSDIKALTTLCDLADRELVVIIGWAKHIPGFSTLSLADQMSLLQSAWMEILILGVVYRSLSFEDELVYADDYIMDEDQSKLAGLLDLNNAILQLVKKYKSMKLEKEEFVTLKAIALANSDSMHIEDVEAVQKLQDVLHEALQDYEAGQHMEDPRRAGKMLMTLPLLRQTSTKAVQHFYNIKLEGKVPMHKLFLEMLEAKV
Sequence of Glucocorticoid receptor (Homo sapiens) (P04150 whole entry, looked up): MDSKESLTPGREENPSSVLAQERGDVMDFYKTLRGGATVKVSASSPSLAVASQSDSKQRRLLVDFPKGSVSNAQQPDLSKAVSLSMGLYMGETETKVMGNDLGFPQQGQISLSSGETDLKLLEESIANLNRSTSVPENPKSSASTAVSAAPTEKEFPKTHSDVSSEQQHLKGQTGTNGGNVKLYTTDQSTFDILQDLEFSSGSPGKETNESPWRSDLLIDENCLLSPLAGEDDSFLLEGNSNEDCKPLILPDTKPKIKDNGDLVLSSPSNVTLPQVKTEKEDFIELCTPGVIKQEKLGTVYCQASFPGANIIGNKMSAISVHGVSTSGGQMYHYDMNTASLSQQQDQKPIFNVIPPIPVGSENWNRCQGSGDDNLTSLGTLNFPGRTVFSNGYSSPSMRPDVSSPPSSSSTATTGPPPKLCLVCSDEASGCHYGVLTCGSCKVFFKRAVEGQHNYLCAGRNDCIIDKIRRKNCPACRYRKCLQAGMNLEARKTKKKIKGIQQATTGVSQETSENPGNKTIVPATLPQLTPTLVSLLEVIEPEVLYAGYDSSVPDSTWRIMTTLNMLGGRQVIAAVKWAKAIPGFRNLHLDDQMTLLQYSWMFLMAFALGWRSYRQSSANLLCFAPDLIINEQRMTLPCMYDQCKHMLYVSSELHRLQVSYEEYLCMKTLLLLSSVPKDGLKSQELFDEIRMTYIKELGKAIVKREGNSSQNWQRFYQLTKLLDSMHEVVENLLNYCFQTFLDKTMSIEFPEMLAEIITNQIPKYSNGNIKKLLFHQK
Sequence of Oxysterols receptor LXR-beta (Homo sapiens) (P55055 whole entry, looked up, the tested form may be a part): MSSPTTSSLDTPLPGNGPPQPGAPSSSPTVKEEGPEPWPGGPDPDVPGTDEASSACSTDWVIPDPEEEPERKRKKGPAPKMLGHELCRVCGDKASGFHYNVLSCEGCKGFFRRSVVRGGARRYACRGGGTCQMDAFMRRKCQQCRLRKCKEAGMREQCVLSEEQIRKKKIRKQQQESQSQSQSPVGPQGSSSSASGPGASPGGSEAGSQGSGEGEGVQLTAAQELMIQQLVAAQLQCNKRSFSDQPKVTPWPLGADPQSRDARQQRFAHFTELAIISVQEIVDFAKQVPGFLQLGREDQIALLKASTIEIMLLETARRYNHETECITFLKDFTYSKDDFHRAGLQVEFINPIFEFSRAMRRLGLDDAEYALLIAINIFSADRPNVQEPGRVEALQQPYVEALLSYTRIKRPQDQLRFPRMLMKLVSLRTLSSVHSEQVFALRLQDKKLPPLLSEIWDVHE
Sequence of Hepatocyte nuclear factor 4-alpha (Homo sapiens) (P41235 whole entry, looked up): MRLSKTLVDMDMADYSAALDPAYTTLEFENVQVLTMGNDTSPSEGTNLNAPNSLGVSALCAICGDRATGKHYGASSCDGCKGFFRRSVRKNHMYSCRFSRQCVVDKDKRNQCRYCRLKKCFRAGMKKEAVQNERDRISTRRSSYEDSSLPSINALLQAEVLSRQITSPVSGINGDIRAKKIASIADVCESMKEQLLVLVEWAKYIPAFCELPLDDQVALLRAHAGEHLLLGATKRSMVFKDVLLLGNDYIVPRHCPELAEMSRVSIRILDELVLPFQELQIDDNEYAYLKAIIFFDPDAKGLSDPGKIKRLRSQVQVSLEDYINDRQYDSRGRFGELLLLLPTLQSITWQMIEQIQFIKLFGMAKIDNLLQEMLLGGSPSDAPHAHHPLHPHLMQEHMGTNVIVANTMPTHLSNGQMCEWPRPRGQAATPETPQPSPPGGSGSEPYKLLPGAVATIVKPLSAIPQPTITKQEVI
Sequence of Steroid hormone receptor ERR1 (Homo sapiens) (P11474 whole entry, looked up, the tested form may be a part): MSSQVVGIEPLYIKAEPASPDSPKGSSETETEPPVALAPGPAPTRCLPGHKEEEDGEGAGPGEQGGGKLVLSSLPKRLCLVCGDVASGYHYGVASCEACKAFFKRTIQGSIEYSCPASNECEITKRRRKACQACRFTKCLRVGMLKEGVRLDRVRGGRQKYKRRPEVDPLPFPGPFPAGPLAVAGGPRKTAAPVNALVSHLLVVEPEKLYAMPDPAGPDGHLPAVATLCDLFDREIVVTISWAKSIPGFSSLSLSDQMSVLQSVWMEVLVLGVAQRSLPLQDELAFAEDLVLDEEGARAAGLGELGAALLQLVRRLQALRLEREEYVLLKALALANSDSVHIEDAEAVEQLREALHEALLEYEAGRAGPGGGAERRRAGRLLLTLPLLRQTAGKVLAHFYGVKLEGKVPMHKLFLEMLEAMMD
Sequence of Nuclear receptor subfamily 1 group I member 3 (Homo sapiens) (Q14994 whole entry, looked up, the tested form may be a part): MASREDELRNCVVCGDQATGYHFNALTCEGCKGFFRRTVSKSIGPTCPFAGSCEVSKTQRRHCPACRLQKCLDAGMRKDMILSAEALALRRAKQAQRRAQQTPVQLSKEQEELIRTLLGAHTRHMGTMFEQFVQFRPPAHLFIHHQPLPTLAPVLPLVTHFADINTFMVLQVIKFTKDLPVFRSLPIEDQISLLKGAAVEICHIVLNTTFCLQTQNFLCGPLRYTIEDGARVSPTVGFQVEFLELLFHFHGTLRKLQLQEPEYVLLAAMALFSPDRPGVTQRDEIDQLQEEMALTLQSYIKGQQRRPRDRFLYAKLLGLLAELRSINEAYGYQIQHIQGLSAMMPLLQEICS
Sequence of Oxysterols receptor LXR-alpha (Homo sapiens) (Q13133 whole entry, looked up, the tested form may be a part): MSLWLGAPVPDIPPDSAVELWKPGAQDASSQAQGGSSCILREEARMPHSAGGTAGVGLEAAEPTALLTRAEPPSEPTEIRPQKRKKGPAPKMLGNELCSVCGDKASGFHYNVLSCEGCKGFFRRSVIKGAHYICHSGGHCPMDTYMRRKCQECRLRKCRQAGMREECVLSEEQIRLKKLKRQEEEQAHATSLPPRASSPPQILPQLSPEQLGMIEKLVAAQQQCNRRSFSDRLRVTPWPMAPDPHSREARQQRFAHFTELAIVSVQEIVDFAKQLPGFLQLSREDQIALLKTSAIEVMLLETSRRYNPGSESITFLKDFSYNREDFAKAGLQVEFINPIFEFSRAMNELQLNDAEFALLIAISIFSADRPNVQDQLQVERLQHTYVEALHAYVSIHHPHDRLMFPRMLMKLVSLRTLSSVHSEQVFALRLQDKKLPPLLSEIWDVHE
Sequence of X-box-binding protein 1 (Homo sapiens) (P17861 whole entry, looked up): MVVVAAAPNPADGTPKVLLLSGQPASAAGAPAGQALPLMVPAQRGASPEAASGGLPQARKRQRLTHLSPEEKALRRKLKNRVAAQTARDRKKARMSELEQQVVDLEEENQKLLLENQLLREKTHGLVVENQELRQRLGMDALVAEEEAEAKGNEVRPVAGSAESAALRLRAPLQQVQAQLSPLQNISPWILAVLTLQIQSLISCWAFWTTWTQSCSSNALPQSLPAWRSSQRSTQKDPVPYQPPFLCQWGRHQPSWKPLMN

CCO[Si](CCC#N)(OCC)OCC
not listed: [16] | [17] | [18] | [19] | [20]
inactive: all other assays above

NC(N)=NC(N)=NCCc1ccccc1
inactive: [1] | [2] | [3] | [4] | [5] | [7] | [9] | [10] | [11] | [15]

CCCCCCCCOS(=O)(=O)O
not listed: [4] | [9] | [10] | [11] | [14] | [18] | [19] | [20]
inactive: all other assays above

O=C(O)c1cc2ccccc2cc1O
not listed: [3] | [6] | [7] | [8] | [20]
inactive: all other assays above

c1ccc(OCCOc2ccccc2)cc1
not listed: [3] | [6] | [8] | [10] | [14] | [16] | [17]
inactive: all other assays above

Cc1cc(O)c(C)c(C)c1O
not listed: [4] | [6] | [7] | [8] | [10] | [11] | [18] | [20]
inactive: all other assays above

Nc1ccc(N)c([N+](=O)[O-])c1
active: [4] 37.8 µM [middle of 5 runs]
not listed: [8] | [11] | [14] | [16] | [17] | [18]
inactive: all other assays above

N#CCCCC(C#N)CCC#N (configuration not stated)
not listed: [4] | [7] | [8] | [11] | [13] | [18] | [19] | [20]
inactive: all other assays above

CC(C)(CO)CO
inactive: [1] | [2] | [3] | [16] | [5] | [20] | [7] | [9] | [11] | [12] | [15]

Nc1ccn([C@H]2CC[C@@H](CO)O2)c(=O)n1
inactive: [1] | [2] | [3] | [5] | [9] | [11] | [12] | [15]
